From PubChem BioAssay (Tox21)
Values joined by “and” are separate entries in the source; they are usually repeats but may differ in a detail not shown here. Identical values can stand only once. Values without a mark were called inactive. Results filed as inconclusive are left out. Entries that show only a call come without a potency. Active and inactive are the calls of the source. Unless noted, calls follow the shape of the dose curve; as a rule, active = well fitted curve in the direction sought with a large enough effect in the repeat runs; inconclusive = weak or mixed curves; inactive = no such curve, though single readings can be large; an effect the other way counts as inactive or inconclusive.

Key:
[1] = qHTS assay for small molecule agonists of the p53 signaling pathway (AID 651631; calls by dose curve; also: nearly all actives have a fitted effect of over 15% in size; also: potency is read from the fitted curve at half-maximal effect)
Summary of the method: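 Beta-lactamase reporter activity under p53 response elements was quantified in HCT-116 cells by FRET fluorescence, following 16 h incubation with test compounds at 37 °C and 2 h substrate development at room temperature.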

[2] = qHTS assay for small molecules that induce genotoxicity in human embryonic kidney cells expressing luciferase-tagged ATAD5 (AID 651632); also: nearly all actives have a fitted effect of over 15% in size; also: potency is read from the fitted curve at half-maximal effect
Summary of the method: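 Quantitative HTS in HEK293T expressing luciferase-tagged ATAD5, whose levels rise upon DNA damage. Exposure ran 16 hr at 37C and 5% CO2, with luminescence read 30 min after Amplite addition at room temperature.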

[3] = qHTS assay for small molecule agonists of the p53 signaling pathway - cell viability (AID 651633; calls by dose curve; also: nearly all actives have a fitted effect of over 30% in size; also: potency is read from the fitted curve at half-maximal effect)
Summary of the method: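 p53RE-bla cells, seeded at 4,000 per well and rested 5 h at 37 C/5% CO2, received compounds in DMSO for 16 h at 37 C. CellTiter-Glo was then added, and luminescence was read after 30 min at room temperature to gauge cytotoxicity.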

[4] = qHTS assay for small molecules that induce genotoxicity in human embryonic kidney cells expressing luciferase-tagged ATAD5 - cell viability (AID 651634; calls by dose curve; also: nearly all actives have a fitted effect of over 25% in size; also: potency is read from the fitted curve at half-maximal effect)
Summary of the method: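 After 15.5 hr incubation with compound at 37C, 5% CO2, HEK293T ATAD5-luciferase cells received CellTiter-Fluor reagent; fluorescence intensity was quantified following 30 min at 37C.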

[5] = qHTS assay for small molecule disruptors of the mitochondrial membrane potential - cell viability (AID 720634; calls by dose curve;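 also: human HepG2 liver cancer cells; series mostly up to about 83 µM; nearly all actives have a fitted effect of over 20% in size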)
Summary of the method: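 ATP-based luminescent viability readout (CellTiter-Glo, 30 min, room temperature) in HepG2 cells multiplexed with the m-MPI membrane potential dye; compound exposure lasted 1 hr at 37 C.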

[6] = qHTS assay for small molecule disruptors of the mitochondrial membrane potential (AID 720635)
Summary of the method: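 HepG2 cells (2,000/well) attached overnight at 37C, then took compound for 1 hr at 37C, 5% CO2. Mito-MPS dye was added for 30 min; fluorescence was read at 490/535 nm (monomers) and 540/590 nm (aggregates).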

[7] = qHTS assay to test for compound auto fluorescence at 590 nm (red) in HepG2 cells (AID 720674)
Summary of the method: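 Compound auto-fluorescence is scored relative to Rose Bengal sodium, measured at 540/590 nm in live HepG2 cultures after 1 hr compound contact (37 C, 5% CO2).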

[8] = qHTS assay to test for compound auto fluorescence at 535 nm (green) in HepG2 cells (AID 720675)
[9] = qHTS assay to test for compound auto fluorescence at 460 nm (blue) in HEK293 cells (AID 720678)
Summary of the method: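 HEK293 cells (2,000/well, medium with 10% dialyzed FBS) attached 4-5 hr, then exposed to compound overnight at 37C, 5% CO2. Blue fluorescence read at 405/460 nm, with triamterene as reference fluorophore.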

[10] = qHTS assay to test for compound auto fluorescence at 590 nm (red) in HEK293 cells (AID 720679)
Summary of the method: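 HEK293 cells (2,000/well, 10% dialyzed FBS) attached 4-5 hr, then dosed with compound or DMSO and incubated overnight at 37C, 5% CO2. Red fluorescence read at 540/590 nm, Rose Bengal sodium as reference fluorophore.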

Compound	Potency [1]	Potency [2]	Potency [3]	Potency [4]	Potency [5]	Potency [6]	outcome [7]	outcome [8]	Potency [9]	outcome [10]	fluorescence, relative to Rose Bengal [7]	fluorescence, % of fluorescein control [8]	fluorescence, % of triamterene [9]	fluorescence, % of fluorescent control [10]
CCc1ccc(C(=O)C(C)CN2CCCCC2)cc1 (configuration not stated)	inactive	inactive	inactive	inactive	inactive	inactive	inactive	inactive	inactive	inactive				
C(/C=C/C=C/Nc1ccccc1)=Nc1ccccc1	inactive	inactive	inactive	inactive	inactive	inactive	inactive	inactive	inactive	inactive				
CC(O)C(C)O (configuration not stated)	inactive	inactive	inactive	inactive	inactive	inactive	inactive	inactive	inactive	inactive				
O=C(O)CCc1nc2ccccc2[nH]1	inactive	inactive	inactive	inactive	inactive	inactive	inactive	inactive	inactive	inactive				
CC(C)(C)N	inactive	inactive	inactive	inactive	inactive	inactive	inactive	inactive	inactive	inactive				
O=[N+]([O-])c1cccc(I)c1	inactive	inactive	inactive	inactive	inactive	inactive	inactive	inactive	inactive	inactive				
Cc1cc(C)n(CO)n1	inactive	inactive	inactive	inactive	inactive	inactive	inactive	inactive	inactive	inactive				
CCCCOC(=O)C(C)Oc1ccc(Oc2ccc(C(F)(F)F)cn2)cc1 (configuration not stated)	inactive	inactive	inactive	inactive	inactive	inactive	inactive	inactive	inactive	inactive				
O=C1CCCN1CCO	inactive	inactive	inactive	inactive	inactive	inactive	inactive	inactive	inactive	inactive				
CO[C@@H]1[C@@H](O[C@@H]2O[C@H](C)[C@@H](O[C@H]3C[C@@](C)(O)[C@@H](O)[C@H](C)O3)[C@H](N(C)C)[C@H]2O)[C@@H](CC=O)C[C@@H](C)[C@@H](O[C@@H]2CC[C@H](N(C)C)[C@@H](C)O2)/C=C/C=C/C[C@@H](C)OC(=O)C[C@H]1OC(C)=O	inactive	inactive	inactive	inactive	inactive	inactive	inactive	inactive	inactive	inactive				
CC1(C)[C@@H]2CC[C@]3(C2)[C@@H]1C(=O)CCC3(C)C	inactive	inactive	inactive	inactive	inactive	inactive	inactive	inactive	inactive	inactive				
CCOc1ccccc1O	inactive	inactive	inactive	inactive	inactive	inactive	inactive	inactive	inactive	inactive				
CC1(C)CC(=O)CC(C)(C)N1	inactive	inactive	inactive	inactive	inactive	inactive	inactive	inactive	inactive	inactive				
CCOC(OCC)OCC	inactive	inactive	inactive	inactive	inactive	inactive	inactive	inactive	inactive	inactive				
C/C(=C(\CCO)SS/C(CCO)=C(\C)N(C=O)Cc1cnc(C)nc1N)N(C=O)Cc1cnc(C)nc1N	inactive	inactive	inactive	inactive	inactive	inactive	inactive	inactive	inactive	inactive				
CC1=C(C)C(=O)C(C(CCCCCC(=O)O)c2ccccc2)=C(C)C1=O (configuration not stated)	inactive	inactive	inactive	inactive	inactive	inactive	inactive	inactive	inactive	inactive				
CC(C)=CCCC(C)C=O (configuration not stated)	inactive	inactive	inactive	inactive	inactive		inactive	inactive	inactive	inactive				
CC(C)Cc1nccs1	inactive	inactive	inactive	inactive	inactive		inactive	inactive	inactive	inactive				
CCCCCCOC(=O)c1ccccc1	inactive	inactive	inactive	inactive	inactive	inactive	inactive	inactive	inactive	inactive				
Cc1c(N=C=O)cccc1N=C=O	inactive	inactive	inactive	inactive	inactive	inactive	inactive	inactive	inactive	inactive				
CCN(CCCCOC(=O)c1ccc(OC)c(OC)c1)C(C)Cc1ccc(OC)cc1 (configuration not stated)	inactive	inactive	inactive	inactive	inactive	inactive					0.21% [at 18.6 µM]	0.0889% [at 18.6 µM]	0.0022% [at 18.6 µM]	-0.338% [at 18.6 µM]
C/C(=C\C(C)CC(C)CC(C)C)C1CC(=O)OC1=O (configuration not stated)	inactive	inactive	inactive	inactive	inactive	inactive	inactive	inactive	inactive	inactive				
O=C(O)c1ccccc1[N+](=O)[O-]	inactive	inactive	inactive	inactive	inactive		inactive	inactive	inactive	inactive				
CC(C)C[C@H](NC(=O)[C@H](Cc1ccccc1)NC(=O)c1cnccn1)B(O)O	15 nM (active) and 9.4 nM (active)	21.1 nM (active) and 18.8 nM (active)	376 nM (active) and 211 nM (active)	376 nM (active) and 94.4 nM (active)	inactive	inactive	inactive	inactive	inactive	inactive				
